The record followed here is publication PMC12136788.

Numbering of substitutions follows the chain as printed. In all, about 5,800 sequences were measured (“enrichment r”: median about 0.68, highest 2% from about 11 on). The list comes from a sample in which the highest values are over-represented; it also holds similar and randomly drawn sequences.

B1: ENSG00000198589:be:win_7401|CDS|ENSG00000198589|bound_else_gene|NA|bound_elsewhere_windowed (ssRNA)
RNA: GGGAGUUCUACAGUCCGACGAUCUUCUCAACUACUCAUAGAGCCCCAUCCUCCCAGAGGUUCUGCCAUGCAAGUGAGUCCAUUGAUGUUCACAGACAAAGCCCAGCAGGAUGUUAUCAUGGUCCUCAAGUUUCCCUCCAACUCCAACAGAGGAUUGAGCAUCA
B2: chr5:128187618:128187661:+|3pUTR|ENSG00000064651|msi1_unk|total|mutant (ssRNA)
RNA: GGGAGUUCUACAGUCCGACGAUCUCCUUUAUAAGUCAUUAAAAUAAUGUUUCAUCAAAUGGUUAAAUGGACCACUGGUUUCUCCGAGAAAUGUUUUCCGGCUUAAUUCAUUCAAUUGUCAAGUACACUCCGUCUUAAUACACUCAACAGAGGAUUGAGCAUCA
B3: chr1:159061598:159062691:-|three_prime_utr|ENSG00000163568|control|control|control (ssRNA)
RNA: GGGAGUUCUACAGUCCGACGAUCUCAAUCAGAUUGUAAGUUACCUGAAAGCUGCAGUUCACAGGCUCCUCUCUCCACCAAAUUAGGAUAGAAUAAUUGCUGGAUAAACAAAUUCAGAAUAUCAACAGAUGAUCACAAUAAACACAACAGAGGAUUGAGCAUCA
B4: chrX:107070192:107070425:-|CDS|ENSG00000089682|control|control|control (ssRNA)
RNA: GGGAGUUCUACAGUCCGACGAUCCGUUCUAGGAGCCAAAUGGCAGAAAAGGACUGGGAGGACCUCAACAUUUAGUAUUCUCUUAGUUUCCUUGCUUUCAGAAACAGUGUUCACAUCUUCAGCCAUGUAUGGCAUUCCCCAUCUCAACAGAGGAUUGAGCAUCA
B5: chr10:95606323:95606429:-|3pUTR|ENSG00000059573|unk|FALSE|bound_elsewhere (ssRNA)
RNA: GGGAGUUCUACAGUCCGACGAUCCCAUGGCUGCUUUGUGUCACCUCAGUGACUUACAGUCCCCCUUGGCAUUUAGUUGGUACUAGAGCCAGUCAUCCUUAACAAAUCUUUUCACAUUUUAUUUCUUUCACAUGUAGUCAUCUUCAACAGAGGAUUGAGCAUCA
B6: chr10:95606323:95606429:-|3pUTR|ENSG00000059573|unk|total|mutant (ssRNA)
RNA: B5 RNA with U73C, A74C, U83C, A84C, U134C, A135C
B7: chr14:106116634:106116941:-|CDS|ENSG00000211941|control|control|control (ssRNA)
RNA: GGGAGUUCUACAGUCCGACGAUCUGGAUCCGCCAGGCUCCAGGGAAGGGGCUGGAGUGGGUUUCAUACAUUAGUAGUAGUAGUAGUUACACAAACUACGCAGACUCUGUGAAGGGCCGAUUCACCAUCUCCAGAGACAACGCCCAACAGAGGAUUGAGCAUCA
B8: ENSG00000070961:be:win_4601|3pUTR|ENSG00000070961|bound_else_gene|NA|bound_elsewhere_windowed (ssRNA)
RNA: GGGAGUUCUACAGUCCGACGAUCUCAGACUAUCAAACUACAAGAGAACCUUAGUCUUUUUUGUUUUUGUCUAAACAUGUUAGUUUAGUGAUGUCUUGGUGAACUGUGAGUGAACUGUAUUGAUUUUUCUAAUCUUUAGAGACCCAACAGAGGAUUGAGCAUCA
B9: ENSG00000157823:stop:overlap|stop_codon|ENSG00000157823|stop_codon|NA|stop_codon (ssRNA)
RNA: GGGAGUUCUACAGUCCGACGAUCUCCGCUUCUACCAGCGUUUCAAGAAAUUCAACAGCAGAUUGUUCGAGAGACUUUCCAUCUAGUCCUCAAGCGGGAUGACAACAUCUGUAACUUCUUGGAGGGUGGAAGUUUGAUUGGUGGCAACAGAGGAUUGAGCAUCA
B10: chr13:42321371:42321394:+|3pUTR|ENSG00000023516|msi1_unk|FALSE|overlapping (ssRNA)
RNA: GGGAGUUCUACAGUCCGACGAUCUUCUGUUUAUGGUGUAAUCAUUCUGAGGUGAGGCUUUUCUUAUUUCCUUUGCAUUUUGCUAGAGCUGUGCUGAGUUCAGCAUUUGCUUAUUUAACCACUACAUAAUGACAGACCAGUUAUCAACAGAGGAUUGAGCAUCA
B11: chr15:67202635:67202736:-|3pUTR|ENSG00000103591|msi1|FALSE|unique (ssRNA)
RNA: GGGAGUUCUACAGUCCGACGAUCUGCCAAAAUUGCCCUUAUCAUGUUGGCUGCCUGACUUGUUUAUAGGGUCCCCUUAAUUUUAGUUUUUAGUAGGAGGUUAAGGAGAAAUCUUUUUUUUCCUCAGUAUAUUGUAAGAGAGUGCAACAGAGGAUUGAGCAUCA
B12: chr7:7573188:7573293:+|CDS|ENSG00000164654|unk|total|mutant (ssRNA)
RNA: GGGAGUUCUACAGUCCGACGAUCCCAUAUUUCCACGAUCGUGUUGCUUCCUUCUAUGAAGGUCAGGUUGCAAUAUGGGAUCUCCGAAAAUUUGAGAAGCCAGUUUUGACAUUGACUGAGCAACCAAAACCCUUAACAAAAGUACAACAGAGGAUUGAGCAUCA
B13: chr17:29548703:29548809:+|3pUTR|ENSG00000160551|unk|FALSE|bound_elsewhere (ssRNA)
RNA: GGGAGUUCUACAGUCCGACGAUCAGCACUUGUGAGUGAAAAAUCAUGUAAUUAUCUGUAAAUAUGUAGCUAACAAAUUGACCUAGUUUCUGUAUUUUUUUGUUUUUGUACUAAAGUUUAUAGGUCUGUGCCAGCUAGAGAGAACAACAGAGGAUUGAGCAUCA
B14: chr19:34469546:34469571:+|3pUTR|ENSG00000126261|msi1_unk|FALSE|overlapping (ssRNA)
RNA: GGGAGUUCUACAGUCCGACGAUCGUUGCCUUUUUAAUGUAAAUACCCGUAGGUAUCAUUAAUAGUUUCAAAAUAUUGUGGUUUAGUAAAGUUGAUACCUGGUUAUAAAUAUUAUGCCUUUAUUUUUGGCUAGAAGAAGAAUUACAACAGAGGAUUGAGCAUCA
B15: chr1:68475836:68475940:-|3pUTR|ENSG00000024526|unk|total|mutant (ssRNA)
RNA: GGGAGUUCUACAGUCCGACGAUCAUGCCCAGGGCCUAACUUACACUAAUUAAAUCUGAAUUUUGGGGAUGUUGUACCGGGAUCCGUAUUUUUUUUAAUCCCGGUGAUUCCAAUAUUCAGCCAACUGUGAGAAUCAAUGGCCUACAACAGAGGAUUGAGCAUCA
B16: chr8:23844609:23844711:-|3pUTR|ENSG00000159167|msi1|FALSE|unique (ssRNA)
RNA: GGGAGUUCUACAGUCCGACGAUCUUUAGGGGUGUUGACACACCAGUUUUGAGUGUACUGUGCCUGGUUUGAUUUUUUUAAAGUAGUUCCUAUUUUCUAUCCCCCUUAAAGAAAAUUGCAUGAAACUAGGCUUCUGUAAUCAAUCAACAGAGGAUUGAGCAUCA
B17: chr7:157269180:157269282:+|3pUTR|ENSG00000009335|unk|FALSE|unique (ssRNA)
RNA: GGGAGUUCUACAGUCCGACGAUCAUUUUAGGUUGUUUUAUGUUGAAUGUUCUAUAUCUUAUUAGUUAAUUUGUAUAUUUUAUUAGUAUUUUGGAAAUAGCAUAUCUGAGACUGAAGAGAAAUUGACAAUUCACUUAUUUGUGGCAACAGAGGAUUGAGCAUCA
B18: chr18:2804133:2804242:+|3pUTR|ENSG00000101596|unk|FALSE|unique (ssRNA)
RNA: GGGAGUUCUACAGUCCGACGAUCGGUUAAAGAGAAAUGACUUUUUAGGAACUAGACUUGAACGUAUAAUUAAUAUGUGGAACUAGUUUGCUUUUAUAAUUCAUUGUAUCAAGAAGGAGUCAUGUUUUAAAUCCAAGGCAUUGACAACAGAGGAUUGAGCAUCA
B19: chr7:157269180:157269282:+|3pUTR|ENSG00000009335|unk|total|mutant (ssRNA)
RNA: B17 RNA with U28C, A29C, U62C, A63C, U83C, A84C, U97C, A98C
B20: chrX:135156539:135157311:-|three_prime_utr|ENSG00000169551|control|control|control (ssRNA)
RNA: GGGAGUUCUACAGUCCGACGAUCUUUAUUCUGUUUAUCUUUCCUUUUAUGAGCAGUAAAGGGGCUGGUUUAACUUAAAAGGUUAGCUUAGUAAGCCUAAAUAGUAUUUUAUAUAUGACUUUUCUGGCAAAUCUAAUUGAGACACAACAGAGGAUUGAGCAUCA
B21: chr2:65312585:65312700:-|3pUTR|ENSG00000198369|unk|FALSE|unique (ssRNA)
RNA: GGGAGUUCUACAGUCCGACGAUCUGGACCAGGGCUAGAAUGGGGAUUUCAGGUUUCUAUGAGCCUCCCCAUUACCCCUAAAGUAGAACAUUUUUUAAAUUGUGUUGCCACCACUUCUAAAAAUUUAGCAAUAUUAGAAUAGGACAACAGAGGAUUGAGCAUCA
B22: chr1:68475836:68475940:-|3pUTR|ENSG00000024526|unk|FALSE|unique (ssRNA)
RNA: B15 RNA with C76U, C77A, C83U, C84A, C100U, C101A

The target of the test is T1, UNK ZnF1-6 (called full-length) (human, UniProt Q9C0B0 30-357).
T1 sequence: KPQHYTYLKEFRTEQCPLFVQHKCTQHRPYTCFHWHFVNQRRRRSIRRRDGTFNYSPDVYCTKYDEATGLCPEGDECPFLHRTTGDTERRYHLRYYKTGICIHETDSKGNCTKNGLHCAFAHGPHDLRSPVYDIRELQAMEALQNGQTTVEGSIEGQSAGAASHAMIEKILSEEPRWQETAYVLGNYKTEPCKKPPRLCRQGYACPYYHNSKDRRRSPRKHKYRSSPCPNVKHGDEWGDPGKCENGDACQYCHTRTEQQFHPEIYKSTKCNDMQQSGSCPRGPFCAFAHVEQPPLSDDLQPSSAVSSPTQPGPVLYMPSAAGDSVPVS
The test can be described thus: nsRBNS (natural sequence RNA bind-n-seq); RBNS binding buffer (assumed for nsRBNS): 25 mM Tris pH 7.5, 150 mM KCl, 3 mM MgCl2, 0.01% Triton X-100, 500 ug/ml BSA, 20 U/ml SUPERase-In, 4 C; UNK is unkempt and MSI1 is Musashi-1; names of the RNAs are library labels; protein concentration not given here; high values mean tight binding.
The molecule B1 yielded a binding signal of 0.555 enrichment R.

B2 had a binding signal of 0.678 enrichment R.

In turn, B3 came in with a binding signal of 1.86 enrichment R.

In turn, B4 registered a binding signal of 3.69 enrichment R.

As for B5, the binding signal worked out at 15.5 enrichment R.

B6 returned a binding signal of 6.24 enrichment R.

In the case of B7, the binding signal was found to be 1.12 enrichment R.

B8 displayed a binding signal of 2.66 enrichment R.

In turn, B9 yielded a binding signal of 0.633 enrichment R.

Molecule B10 had a binding signal of 0.605 enrichment R.

On to B11, for which the binding signal turned out to be 15.9 enrichment R.

Consider B12, for which the binding signal was 0.291 enrichment R.

Take B13: the binding signal is 6.33 enrichment R.

On to B14, for which the binding signal was 9.94 enrichment R.

Molecule B15 gave a binding signal of 0.698 enrichment R.

For the molecule B16, the binding signal came out at 0.924 enrichment R.

In turn, B17 registered a binding signal of 19.7 enrichment R.

As for B18, the binding signal came to 0.789 enrichment R.

B19 yielded a binding signal of 0.843 enrichment R.

The molecule B20 returned a binding signal of 1.68 enrichment R.

In turn, B21 displayed a binding signal of 13.9 enrichment R.

Molecule B22 had a binding signal of 11.6 enrichment R.
